Experimental data reported in PubChem BioAssay.
Records with an inconclusive call do not appear. The source made the active and inactive calls.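 Rule for the calls, unless noted: active = RAM network inhibition above 8.4% in each of two replicates, 3 SD over the compound average; inconclusive = above 8.4% inhibition in only one replicate; inactive = 8.4% inhibition or less in each replicate.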

Assays:
[1] = reducers of endogenous Her2 protein level, primary screen, SKBR3 breast tumor cells, AlphaScreen, ATP viability (AID 461;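 active = Her2 level under about 52% in both replicate screens, with viability over 70% of control, limit read from the data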;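 for Her2 level: lower value means less Her2 protein in the cells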;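 for viability: percent of carrier control wells set as 100% viability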); settings: 18-24 h, measured here: SKBR3 viability, ATP luminescence, at 10 µM
[2] = target: Receptor tyrosine-protein kinase erbB-2 (Homo sapiens) (UniProt P04626); assay: as above; settings: 18-24 h, at 10 µM, stronger effect = lower value
Chain of Receptor tyrosine-protein kinase erbB-2 (Homo sapiens) (P04626 whole entry, looked up): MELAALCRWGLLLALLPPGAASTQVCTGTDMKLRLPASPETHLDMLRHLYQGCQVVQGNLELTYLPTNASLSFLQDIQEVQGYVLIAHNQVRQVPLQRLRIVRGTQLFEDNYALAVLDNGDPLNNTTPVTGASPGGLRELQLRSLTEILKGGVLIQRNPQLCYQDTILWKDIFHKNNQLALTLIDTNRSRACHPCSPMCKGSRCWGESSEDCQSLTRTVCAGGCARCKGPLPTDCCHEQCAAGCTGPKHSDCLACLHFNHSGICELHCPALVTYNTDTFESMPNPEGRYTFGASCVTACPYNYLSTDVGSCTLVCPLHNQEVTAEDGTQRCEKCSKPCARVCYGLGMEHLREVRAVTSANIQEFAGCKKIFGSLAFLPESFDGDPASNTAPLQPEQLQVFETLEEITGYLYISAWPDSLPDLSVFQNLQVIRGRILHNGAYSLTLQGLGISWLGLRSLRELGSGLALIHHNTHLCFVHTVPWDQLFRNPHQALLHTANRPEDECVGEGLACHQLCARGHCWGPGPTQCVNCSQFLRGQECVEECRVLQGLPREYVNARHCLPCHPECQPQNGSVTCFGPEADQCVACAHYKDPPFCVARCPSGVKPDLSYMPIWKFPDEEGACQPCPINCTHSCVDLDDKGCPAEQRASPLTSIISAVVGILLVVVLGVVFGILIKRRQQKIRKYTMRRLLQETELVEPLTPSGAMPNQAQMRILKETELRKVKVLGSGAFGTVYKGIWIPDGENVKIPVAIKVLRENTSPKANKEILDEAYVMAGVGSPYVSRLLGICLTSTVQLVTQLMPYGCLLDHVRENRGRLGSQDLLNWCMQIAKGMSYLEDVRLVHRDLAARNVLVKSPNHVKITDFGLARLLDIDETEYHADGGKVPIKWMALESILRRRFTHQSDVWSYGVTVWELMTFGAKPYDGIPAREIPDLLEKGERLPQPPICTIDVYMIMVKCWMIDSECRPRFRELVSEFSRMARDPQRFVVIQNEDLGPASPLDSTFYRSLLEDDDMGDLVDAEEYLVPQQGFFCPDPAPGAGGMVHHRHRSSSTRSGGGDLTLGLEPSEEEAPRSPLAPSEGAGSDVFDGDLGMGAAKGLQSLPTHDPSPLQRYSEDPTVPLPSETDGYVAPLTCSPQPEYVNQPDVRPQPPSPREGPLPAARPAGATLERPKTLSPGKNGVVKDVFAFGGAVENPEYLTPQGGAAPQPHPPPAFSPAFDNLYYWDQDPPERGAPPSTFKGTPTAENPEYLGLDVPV

[3] = SK-BR-3 cell growth inhibitors, pilot screen, 24 h, human (AID 572;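 active = viability at or below 10% of carrier control in both of two separate runs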;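 note: compound exposure lasted between 18 and 24 h rather than exactly 24 h; 100% = carrier-treated control wells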); settings: SK-BR-3 viability, CellTiter-Glo luminescence, at 10 µM, stronger effect = lower value
[4] = HUVEC growth inhibition – cell-based, human, primary screen (AID 575;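 active = viability at or below 30% in both replicate assays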;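 note: 100% = median of untreated cell wells with 0.1% DMSO on each plate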); settings: HUVEC proliferation, CellTiter-Glo luminescence, 72 h; at 10 µM; stronger effect = lower value
[5] = growth inhibitors of H69AR lung tumor, primary screen, human, duplicate replicates (AID 580;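 active = viability at or under a set limit in both replicates, limit being median viability minus 3 SD, cut at about 48% in these data, passing the limit was not always enough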;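 note: 100% = mean luminescence of untreated wells and 0% = no signal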); settings: H69AR lung tumor cells viability, ATP luminescence, 72 h; at 10 µM; stronger effect = lower value
[6] = reversal of MRP1-mediated doxorubicin resistance, pilot screen, H69AR cells, doxorubicin co-treatment (AID 601;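 active = viability loss from added drug above about 55%, and viability with drug at most 40%, in both replicates, limit read from the data, passing the limit was not always enough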); settings: CellTiter-Glo, 72 h, at 10 µM; for differential viability (reversal): stronger effect = higher value
[7] = 384-well plate pilot, post-Golgi transport modulator project, inhibition of yeast transport mutant growth (AID 636; in the data active = inhibition above about 31%); settings: absorbance 615 nm, about 18 h, stronger effect = higher value
[8] = growth suppression of yeast trafficking mutant, preliminary HTS, modulators of trafficking downstream of Golgi apparatus project, 1536-format plate, OD 615 nm (AID 637; in the data active = inhibition above about 30%); settings: yeast transport mutant growth, absorbance 615 nm, 18 h; stronger effect = higher value
[9] = OD615 S. cerevisiae growth inhibition, permissive medium, pilot counter-assay, permissive growth control for S. cerevisiae lifespan shortening project (AID 705;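 active = growth inhibition above 25% in both replicates, a cutoff set 3 SD above the mean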); settings: OD615, 24 h, at 10 µM, stronger effect = higher value
[10] = Restrictive medium S. cerevisiae growth inhibition, OD615, pilot screen of yeast lifespan reduction project, restrictive growth control (AID 706;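 active = growth inhibition above a set limit, 3 SD over mean compound inhibition, in both replicates, cut at about 43% in these data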;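 note: modified DeaD lifespan yeast strain shifted to restrictive glucose medium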); settings: OD615, 48 h, at 10 µM, stronger effect = higher value
[11] = viability gain of MRP-1-high H69AR cells under doxorubicin, pilot screen, MRP-1 activator project, CellTiter-Glo, duplicate (AID 807;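 active = viability increase at or above a cutoff of the median across tested compounds plus 3 SD, cut at about 8.5% in these data, passing the limit was not always enough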;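 note: compound pretreatment 18-22 h then 72 h combined with doxorubicin; 0% = doxorubicin alone and 100% = vehicle without doxorubicin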); settings: H69AR viability with doxorubicin, CellTiter-Glo luminescence; at 10 µM; stronger effect = higher value
[12] = growth suppression of beta-catenin knockout HCT116, pilot screen, human colon tumor cells (AID 823;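 active = cell viability at or below a set limit in both duplicate runs, the limit being the all-compound median minus 4 SD, cut at about 23% in these data, passing the limit was not always enough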;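 note: 0% = wells killed by 20 µM Hyamine and 100% = untreated DMSO cell wells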); settings: CellTiter-Glo, 60 h, at 10 µM, stronger effect = lower value
[13] = growth suppression of PTEN-deleted HCT116, pilot screen, cell-based, HCT116 clonal line, CellTiter-Glo (AID 824;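 active = viability at or below 27.92% in each of two runs, the all-compound median minus 4 SD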;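 note: 0% = 20 µM Hyamine control and 100% = vehicle cell control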); settings: 60 h, at 10 µM, stronger effect = lower value
[14] = inhibitors of the yeast RAM network, pilot screen, dse1pr::URA3 reporter, 5-FOA selection (AID 869;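 active = inhibition over a set limit, the all-compound mean plus 3 SD, in both replicate runs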;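 note: 0% = DMSO wells with no growth and 100% = 10 µM 1-NA-PP1 with full growth; RAM network block rescues cells from 5-FOA so hits raise OD615 growth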); settings: S. cerevisiae dse1pr::URA3 5-FOA growth, OD615, 2 d; at 10 µM; stronger effect = higher value; strain carries analog-sensitive mutant Cbk1 kinase
[15] = RAM signaling pathway blockade in yeast – S. cerevisiae, Pdr1DBD-CYC8 efflux-inhibited sensitized strain, primary screen (AID 1298);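 note: 0% = DMSO untreated cells without growth and 100% = 10 µM 1-NA-PP1 full growth; higher means more yeast growth rescued from 5-FOA killing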; settings: S. cerevisiae cbk1-as DSE1-URA3 strain, 5-FOA growth OD615, 2 d; at 50 µM; stronger effect = higher value
[16] = H69AR cells + 2 uM doxorubicin, measured here: viability with 2 uM doxorubicin, stronger effect = lower value
[17] = H69AR cells, compound alone cytotoxicity

SMILES | viability [1] | Her2 level [2] | viability [3] | viability [4] | viability [5] | differential viability (reversal) ([6]; H69AR cells + 2 uM doxorubicin) | viability [6, 16] | viability [6, 17] | inhibition [7] | inhibition [8] | growth inhibition [9] | growth inhibition [10] | viability increase [11] | viability [12] | viability [13] | inhibition [14] | RAM network inhibition [15]
CCCCCOc1ccc(C2NC(=O)NC2=O)cc1 (stereo not given) | 97% | 109% (inactive) | 97% (inactive) | 102% (inactive) | 106% (inactive) | 18.2% (inactive) | 88.1% | 106% | -4.93% (inactive) | -3.5% (inactive) | -7.17% (inactive) | -19.9% (inactive) | -1.63% (inactive) | 101% (inactive) | 94.5% (inactive) | 0.245% (inactive) | 1.57% (inactive)
Cc1cccc(N2C(=O)CC(N3CCN(c4cccc(C(F)(F)F)c4)CC3)C2=O)c1 (stereo not given) | 94.5% | 74.5% (inactive) | 94.5% (inactive) | 73.2% (inactive) | 96.9% (inactive) | 6.09% (inactive) | 90.8% | 96.9% | -2.86% (inactive) | -9% (inactive) | -12.6% (inactive) | -8.65% (inactive) | 3.91% (inactive) | 97.3% (inactive) | 97.8% (inactive) | 1.32% (inactive) | 5.57% (inactive)
Cc1cc(C)n2nc(S(=O)(=O)N(C)c3ccccc3)nc2n1 | 103% | 102% (inactive) | 103% (inactive) | 88.2% (inactive) | 94.5% (inactive) | 0.67% (inactive) | 93.9% | 94.5% | -5.6% (inactive) | 4.17% (inactive) | -16.1% (inactive) | -13.7% (inactive) | -1.5% (inactive) | 104% (inactive) | 98.1% (inactive) | 3.53% (inactive) | 1.62% (inactive)
COCCNC(=O)CN1C(=O)CSc2ncccc21 | 83.5% | 88% (inactive) | 83.5% (inactive) | 97.8% (inactive) | 86.4% (inactive) | -8.7% (inactive) | 95.1% | 86.4% | -4.67% (inactive) | -0.33% (inactive) | 2.19% (inactive) | -5.72% (inactive) | -0.21% (inactive) | 102% (inactive) | 92% (inactive) | 1.92% (inactive) | 0.97% (inactive)
Cc1cc(=O)oc2c1c(C)nn2-c1ccc(C(=O)OC(C)C)cc1 | 83.5% | 83.5% (inactive) | 83.5% (inactive) | 99% (inactive) | 96.9% (inactive) | 2.41% (inactive) | 94.5% | 96.9% | -0.13% (inactive) | 1.15% (inactive) | -4.51% (inactive) | 3.34% (inactive) | -3.1% (inactive) | 97.3% (inactive) | 87.4% (inactive) | 0.78% (inactive) | 1.04% (inactive)
Cc1cn2c(-c3ccc(Cl)cc3)nnc2s1 | 96% | 92.5% (inactive) | 96% (inactive) | 74.7% (inactive) | 95.2% (inactive) | -3.87% (inactive) | 99.1% | 95.2% | -3.87% (inactive) | 4.67% (inactive) | -8.55% (inactive) | 16.2% (inactive) | -0.6% (inactive) | 97.6% (inactive) | 90.3% (inactive) | 2.66% (inactive) | 4.88% (inactive)
Cn1nnnc1SCC(=O)Nc1ccccc1C(=O)NCc1ccccc1 | 99% | 98% (inactive) | 99% (inactive) | 108% (inactive) | 90.2% (inactive) | -4.73% (inactive) | 94.9% | 90.2% | -6.49% (inactive) | -7.33% (inactive) | -9.6% (inactive) | 4.06% (inactive) | -2.1% (inactive) | 97.6% (inactive) | 97.8% (inactive) | 1.04% (inactive) | 7.35% (inactive)
COc1cccc(C2CC(c3ccc(C)cc3)Nc3nc(N)nn32)c1 (stereo not given) | 88% | 98.5% (inactive) | 88% (inactive) | 99.2% (inactive) | 97.9% (inactive) | 4.01% (inactive) | 93.9% | 97.9% | -0.4% (inactive) | -5.9% (inactive) | -2.17% (inactive) | 2.23% (inactive) | 0.54% (inactive) | 98.6% (inactive) | 95.5% (inactive) | 0.515% (inactive) | -0.56% (inactive)
COC(=O)CSC1=C(C#N)C(c2ccc(F)cc2)CC(=O)N1 (stereo not given) | 109% | 105% (inactive) | 109% (inactive) | 101% (inactive) | 80.8% (inactive) | 0.195% (inactive) | 80.6% | 80.8% | -4.93% (inactive) | -4.75% (inactive) | 9% (inactive) | -15.4% (inactive) | -0.35% (inactive) | 100% (inactive) | 95.9% (inactive) | 0.905% (inactive) | -1.71% (inactive)
O=C(Nc1ccncc1)C1CCCN(S(=O)(=O)c2cccc3cccnc23)C1 (stereo not given) | 84.5% | 104% (inactive) | 84.5% (inactive) | 63% (inactive) | 17.4% (active) | -58.8% (inactive) | 76.2% | 17.4% | -7.07% (inactive) | 3.33% (inactive) | -10.3% (inactive) | -4.11% (inactive) | -6.31% (inactive) | 19.9% (active) | 23.8% (active) | 1.59% (inactive) | 2.56% (inactive)
